Bioassay records from PubChem BioAssay.
Sampled rows, rich in hits. Any-hit rate of the full collection: about 0.51%.
PINK1 expr mod – A Quantitative High throughput Screen to Identify Chemical Modulators of PINK1 Expression; PINK1 immunofluorescence, high-content cytometry, 24 h; Potency, µM (doses to about 76.6 µM), inactives show top-dose activation (PINK1 increase), hits mostly activators; 410,000 compounds, 0.2% hits; AID 624263, 2012; active means well fitted activation curve with a large enough effect; inconclusive means small, poorly fitted or top-dose-only effect; cell line not stated here; further: % of control where 0% means no effect; nearly all actives have a fitted effect of over 65% in size
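Stable cell line, 250 cells/well, 12 h attachment; compounds pinned at 5 concentrations, 24 h; CCCP control. Fixed with nuclear dye, primary antibodies 12 h at 10 degrees C, secondary plus cell stain; laser-scanning cytometer read.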
Epigenetic derep – Quantitative High-Throughput Screen for Regulators of Epigenetic Control. AID 1865, 2009. Potency, µM (top dose mostly 53.9 µM), for inactives: at the top dose GFP activation, most hits filed as activators. murine LDR cells, GFP reporter derepression, 30 h. 280,000 compounds, 0.2% hits; further: % of control where 0% means no effect; nearly all actives have a fitted effect of over 60% in size
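Readout is the number of GFP-expressing murine LDR cells, counted by cytometry following washing. Cells were treated with compound for 30 h at 37 C; the stably integrated CMV-GFP locus is normally silent.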
Vif-A3F inh – qHTS for Inhibitors of Vif-A3F Interactions: qHTS; HeLa A3F-eYFP + Vif (tagged APOBEC3F with the HIV-1 protein that degrades it), YFP fluorescence increase; Potency, µM (series often up to 46.1 µM), for the others: at the highest dose activity, negative = active; 390,000 compounds, 0.2% hits; further: % of control where 0% means no effect; nearly all actives have a fitted effect of over 65% in size
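HeLa cells stably expressing A3F-eYFP plus Vif, plated and incubated overnight at 37 deg C, then exposed to compounds overnight at 37 deg C. Blocked degradation read as raised yellow fluorescence (Ex 488/Em 500-530).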
Vif-A3G inh – qHTS for Inhibitors of Vif-A3G Interactions: qHTS; 410,000 compounds, 0.076% hits; HeLa A3G-eYFP + Vif (tagged APOBEC3G with the HIV-1 protein that degrades it), YFP fluorescence, overnight; Potency, µM (top dose mostly 46.1 µM), inactives show top-dose activity, negative = active, actives largely listed as inhibitors; further: on the % scale 0 is the no-effect control and ±100 the full control effect; nearly all actives have a fitted effect of over 60% in size
Target sequence (Q9HC16 whole entry, looked up): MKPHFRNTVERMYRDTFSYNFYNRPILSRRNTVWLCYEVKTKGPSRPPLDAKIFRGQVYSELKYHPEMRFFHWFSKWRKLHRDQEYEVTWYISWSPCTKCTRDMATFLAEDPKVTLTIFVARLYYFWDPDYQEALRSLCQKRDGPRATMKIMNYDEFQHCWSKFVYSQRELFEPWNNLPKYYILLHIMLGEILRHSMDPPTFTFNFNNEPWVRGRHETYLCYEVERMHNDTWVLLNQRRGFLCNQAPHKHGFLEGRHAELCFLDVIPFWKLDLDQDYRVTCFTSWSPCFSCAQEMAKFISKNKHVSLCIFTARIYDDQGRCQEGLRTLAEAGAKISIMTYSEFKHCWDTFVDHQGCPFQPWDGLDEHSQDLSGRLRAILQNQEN
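HeLa cells stably expressing Vif and C-terminally eYFP-tagged A3G, seeded overnight at 37 deg C, then exposed to compound by pintool overnight at 37 deg C. Rise in yellow fluorescence (Ex 488/Em 500-530, Acumen) marks blocked Vif-driven A3G degradation.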
* marks the source's active call; other numbers are inactive results; ? = inconclusive; . = no result shown; [ ] = another dose, or the depositor's remark. Unless noted, the call rests on the fitted dose curve; in most records, active means well fitted curve in the direction sought with a large enough effect; inconclusive means small, poorly fitted or top-dose-only effect, or another doubt; inactive means no such curve, though single readings can be large; an effect the other way counts as inactive or inconclusive. Potency means the concentration at half of the fitted maximal effect.

SMILES | PINK1 expr mod | Epigenetic derep | Vif-A3F inh | Vif-A3G inh
CCOC(=O)CC1C(=O)NCCN1c1nc2ccc(C)cn2c(=O)c1/C=C1\SC(=S)N(CC(C)C)C1=O (stereo unspecified) | 23.6% | 3.55µM* | ? | ?
COCc1ccc(O)c2ncccc12 | 1.0% | 4.47µM* | 2.8% | 10µM*
COc1ccccc1CNC(=O)c1ccc(Nc2nc3ccccc3n3nnnc23)cc1 | ? | ? | 22.4µM* | -27.8%
CC(CNC(=O)c1ccc(Nc2nc3ccccc3n3nnnc23)cc1)c1ccccc1 (stereo unspecified) | 4.1% | ? | -12.9% | 1.2%
CCN1/C(=C/c2ccc3cc(C)ccc3[n+]2C)Sc2ccc3sccc3c21 | 3.5% | 10µM* | ? | -9.5%
COc1cc(OC)cc(OC2(C)CCN(Cc3ccc(OC(C)C)cc3)C2)c1 (stereo unspecified) | 44.7µM* | . | . | -3.8%
Cc1c(C(=O)NCc2ccc3c(c2)OCO3)cnn1-c1ncc2c(n1)-c1ccccc1CC2 | 0.9% | . | . | .
CNC(=S)Nc1cccc([N+](=O)[O-])c1 | -1.0% | -0.2% | 13.4% | -0.8%
Cc1ccc(C(=O)Nc2cccc(-c3nc(CNC(=O)[C@@H]4C[C@@H](C)NC(=S)N4)c(C)o3)c2)s1 | 0.5% | . | . | .
N#C/C(=C\N1CCOCC1)c1ccccc1 | 0.8%[38.3 µM] | -7.1% | -6.2% | -0.3%
Cc1nnc(N2C(=O)c3cccc4c([N+](=O)[O-])ccc(c34)C2=O)s1 | 4.1% | . | 28.2µM* | ?
CSCC[C@H](NC(=O)[C@H](Cc1ccccc1)n1c(=O)[nH]c2ccccc2c1=O)C(=O)N1CCC[C@@H]1C(=O)O | -0.5% | . | -1.5% | 10µM*
CCCCOC(=O)c1ccc(NC(=O)/C(C#N)=C/c2ccc(C)o2)cc1 | 1.8% | 10µM* | -10.7% | 0.7%
CN(C)c1ccc(/C=C/c2ccc3ccccc3n2)cc1 | ? | ? | ? | -19.3%
Cc1ccsc1C(=O)N(Cc1cc2ccc(F)cc2nc1N1CCC(O)CC1)CC1CCCO1 (stereo unspecified) | -0.6% | . | . | .
COc1ccc(N=C/C=C2\C=C(c3ccccc3)OC(C)(C)O2)cc1 | -4.8% | ? | -13.7% | -1.6%
COc1ccc(OC)c2sc(NC(=O)CCS(=O)(=O)c3ccccc3)nc12 | -0.3% | . | 2.6% | 11.2µM*
CN(C)c1ncc2nc(-c3cccs3)c(=O)n(-c3ccccc3)c2n1 | 39.8µM* | . | . | .
CSc1nccc(-c2cc(Cl)c3c(c2)CC(CNC(=O)c2nonc2C)O3)n1 (stereo unspecified) | 0.0% | . | . | .
N/C(=N\OC(=O)c1ccc(Cl)cc1)c1nonc1N | 7.94µM* | -0.1% | 1.2% | 0.1%
CSc1nnc(CCNC(=O)/C=C/c2cccc(F)c2)n1-c1ccc(F)cc1 | 0.0% | . | . | .
COc1ccc2oc(=O)c(-c3nc4ccc(C)cc4[nH]3)cc2c1 | 4.5% | 11.2µM* | ? | ?
Oc1ccc(CNc2ccccc2)c2cccnc12 | ? | 1.1% | . | 0.7%
COc1ccccc1C(=O)N[C@@H]1c2ccccc2C2(CCN(Cc3c(O)cccc3OC)CC2)[C@H]1O | 0.3% | . | . | .
C(=C\c1nc(N2CCCCCC2)c2ccccc2n1)/c1ccccc1 | 35.5µM* | 2.6% | ? | -1.4%
SMILES | PINK1 expr mod | Epigenetic derep | Vif-A3F inh | Vif-A3G inh
CCCCCCc1cc2cc(-c3nnc(-c4ccc(C)cc4)o3)c(=O)oc2cc1O | -1.2% | 2.24µM* | ? | ?
CCCCCCSc1cccc(-c2nc3cc(C)ccn3c2NC2CCCCC2)c1 | ? | . | -20.9% | -8.6%
Cn1c(=O)c(NC2CCCCC2)c2c3c(cccc31)C(=O)c1ccccc1-2 | 15.3% | 0.126µM* | -56.7% | ?
N#C/C(=C/c1ccc(N2CCCCC2)o1)C(=O)Nc1ccc(Cl)cc1 | 12.6µM* | 0.631µM* | -490.7% | -2.4%
COc1ccc(NC(=O)/C(C#N)=C/c2ccc(C)o2)cc1 | 3.9% | -0.8% | ? | -24.6%
CCn1cc(CN2CCOc3ccc(C(O)C4CCCCC4)cc3C2)c(C)n1 (stereo unspecified) | 0.0% | . | . | .
Cc1cc(C(=O)Nc2ccccc2-c2nc(CNC(=O)C3COc4ccccc4O3)c(C)o2)c(C)o1 (stereo unspecified) | 0.1% | . | . | .
COc1ccccc1CNc1nc2ccc(C)cc2n2nnnc12 | 1.0% | ? | 12.6µM* | -2.9%
CC1(C)SC(=S)N(/N=C/c2ccccc2)C1N(O)C(=O)Nc1ccc([N+](=O)[O-])cc1 (stereo unspecified) | 31.6µM* | -0.9% | 8.9% | 0.1%
COc1cccc(C(=O)N2CCCC(c3nc(SCCN4CCOCC4)ncc3C)C2)c1 (stereo unspecified) | 2.1% | . | . | .
CCN(CC)CCN1c2ccccc2Sc2ccc3ccccc3c21 | 24.4% | 7.0% | -13.0% | -7.6%
CCOC(=O)c1c(CC(C)C)csc1/N=C/C1C(=O)CCCC1=O | ? | ? | 22.4µM* | ?
O=C(c1cccnc1)C1CCCN(Cc2ccc3c(c2)CN(C(=O)c2cccs2)CCO3)C1 (stereo unspecified) | 0.4% | . | . | .
CN(C)c1ccc(/C=C/c2cccc3cc4ccccc4nc23)cc1 | -0.6% | . | . | ?
CCOC(=O)Cc1csc(NC(=O)c2sc3nc4ccc(CC)cc4cc3c2N)n1 | 39.8µM* | ? | ? | -22.2%
Cc1ccc(CNc2nc3ccc(Cl)cc3n3nnnc23)cc1 | -1.3% | ? | 7.08µM* | 2.6%
N#C/C(=C\c1ccc(N2CCOCC2)o1)c1ccccc1 | . | 11.2µM* | ? | ?
COc1ccc(NC(=O)/C(C#N)=C\c2ccc(N3CCOCC3)o2)cc1 | 21.0% | 15.8µM* | ? | 15.0%
CC(C)(C)n1ncc2c(=O)n(Cc3ccccc3SC(F)(F)F)cnc21 | . | . | . | -7.6%
CCC(C)Sc1cccc(-c2nc3cc(C)ccn3c2NC2CCCCC2)c1 (stereo unspecified) | 14.1µM* | . | 22.4µM* | -7.6%
CCn1c(C)cc(/C=C2\NC(=O)N(CC(=O)Nc3ccc(F)cc3)C2=O)c1C | 0.6% | 25.1µM* | 5.2% | -0.3%
COc1ccc(Nc2nnc(-c3cc4c(ccc5ccccc54)oc3=O)s2)cc1 | -0.2% | -0.8% | . | .
Cn1ccnc1C1CCCCN1C(=O)CN1Cc2ccccc2OC(c2ccccc2F)C1 (stereo unspecified) | 0.4% | . | . | .
